Molecules are shown by their SMILES. About 83,000 compounds went through this panel and 20% of them were active in at least one assay; those are over-represented in the sample as a whole.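 Compound tested at a single concentration for 48 hours in 96-well plates; a percent growth value below 10 was scored as active.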 Unmarked numbers belong to inactive results. Activity calls are given as the source filed them.

This experiment concerns HL-60(TB) leukemia. Briefly: NCI-60 one-dose screen, 48 h (100 = growth as untreated, 0 = no growth, -100 = all killed). To be noted: 10 µM unless noted.
On to `CCCCCCCCCCCCC[C@H](O)C[C@H](O)[C@H](C)N`, for which the growth is 54.8% [1.25 µM].

Consider `CCN1C(=O)N(CC)C2Nn3c(s/c(=C4\C(=O)N(CCC(C)C)c5ccccc54)c3=O)=NC21` (stereo not given), for which the growth is 83.1%.

For the compound `COc1cccc(-c2nc(-c3ccc(NC(=O)C(C)C)cc3)[nH]c2-c2ccnc(Br)c2)c1`, the growth was -23.4% (active).

On to `Cc1[nH]c(C(=O)Nc2ccccc2OC2CCN(CCN3CCOCC3)CC2)c(Cl)c1Cl`, for which the growth is 97.9%.

Regarding `Nc1nc(Nc2cccc(F)c2)nc2ccccc12`, the growth is 28.6%.

As for `O=C(NCCCNS(=O)(=O)c1ccc(Cl)cc1)Nc1ccc(-n2cc(-c3ccncc3)c(-c3ccc(Cl)c(O)c3)n2)cc1`, the growth was 16.3%.

As for `CC(CN1CCCCC1)C(=O)c1ccccc1` (stereo not given), the growth is 103%.

In the case of `CCCCCCCCCCCCCCCC(=O)OC1[C@@H](OC(=O)CCCCCCCCCCCCCCC)[C@@H](C(=O)N[C@@H](CCCCN)C(=O)OC)O[C@H]1n1cnc2c(=O)[nH]c(NC(=O)C(C)C)nc21` (stereo not given in full), the growth is 98.3%.

For the compound `O=C(/C=C/c1c[nH]c2ccccc12)c1cc2ccccc2o1`, the growth was 37.9%.

`C/C(=C(/c1ccccc1)c1ccc(N2C(=O)c3cccc4c(N5CCN(C)CC5)ccc(c34)C2=O)cc1)c1ccccc1`: the growth is 99.3%.

For the compound `CC1(C)CC(=O)C2=C(C1)N(c1ccc(F)cc1F)C(N)=C(C#N)C2c1cc(Br)ccc1F` (stereo not given), the growth is 99.4%.

With `CN(C)CC1=NC2SC=C(c3ccccc3)C2C(=O)N1CC#N` (stereo not given), the growth is 86.1%.

As to `COc1cc(N)c2ncccc2c1Cl`, the growth was 85.6%.

Regarding `CC(=O)c1cc(Br)ccc1O`, the growth was 101%.

As for `O=[N+]([O-])c1ccccc1Nc1ccc2ccccc2c1`, the growth is 93.5%.

Consider `C(=Nc1ccc(-c2ccc(N=Cc3ccccc3)cc2)cc1)c1ccccc1`, for which the growth was 107%.

In the case of `COc1cc(C2NN=C3c4ccccc4CCC32)cc(OC)c1OC` (stereo not given), the growth was 74.1%.

Consider `NC(=O)c1ccc[n+](Cc2ccc(Cl)cc2Cl)c1`, for which the growth was 73.1%.

In the case of `CCCC(=O)Nc1ccc2c(c1)CN1C(=O)c3ccccc3C1=N2`, the growth is 81.9%.

For `CC(C)c1ccc(Cc2cnc(NC(=O)c3cc(Br)cs3)s2)cc1`, the growth is -24% (active).

With `CC(C)OC(C(=O)O)c1ccccc1` (stereo not given), the growth is 129%.

Turning to `Cc1ccc(Nc2cc(=S)nc(N)[nH]2)cc1C`, the growth was 92.6%.

In the case of `CN(C)CCS(=O)(=O)Nc1cc(-c2ccc3ncnc(Nc4ccc(F)c(Cl)c4)c3c2)cnc1Cl`, the growth is -15% (active).

As to `Nc1c(C(=O)c2ccccc2)nnc2ncnn12`, the growth was 105%.

In the case of `O=c1sn(-c2cccc3ccccc23)c(=O)n1Cc1ccccc1`, the growth is 51.2%.
